# LASV entry inh = Lassa virus entry inhibition; AID 540256; Potency, µM (doses to about 37.9 µM), for inactives: top-dose activity change, negative = inhibition, hits mostly inhibitors; Lassa virus pseudotype entry inhibition, cell reporter; actives 1.2% (n = 300,000); calls by dose curve; tested in HEK293 cells; also: potency is read from the fitted curve at half-maximal effect; nearly all actives have a fitted effect of over 50% in size
# VACV Venus inh = vaccinia inhibition (Venus reporter); Vaccinia virus Venus reporter expression, fluorescence; Potency, µM (doses to about 36.5 µM), without a hit: top-dose activity change, negative = inhibition, usual class: inhibitors; actives 0.46% (n = 330,000); AID 720580; calls by dose curve; tested in A549 cells; also: potency is read from the fitted curve at half-maximal effect; nearly all actives have a fitted effect of over 30% in size
# Marburg entry inh = inhibitors of Marburg virus binding or cell entry | actives 1.8% (n = 300,000) | Marburg virus pseudotyped entry inhibition, cell reporter | Potency, µM (doses to about 37.8 µM), without a hit: at the top dose activity change, negative = inhibition, actives largely listed as inhibitors; calls by dose curve; tested in HEK293 cells; also: potency is read from the fitted curve at half-maximal effect
# Vaccinia mCherry = inhibitors of vaccinia virus infection (mCherry reporter signal); Vaccinia virus mCherry reporter infection, fluorescence; Potency, µM (top dose mostly 36.5 µM), for the others: at the highest dose activity change, negative = inhibition, hits mostly inhibitors; actives 0.63% (n = 310,000); AID 720579; calls by dose curve; tested in A549 cells; also: potency is read from the fitted curve at half-maximal effect; nearly all actives have a fitted effect of over 35% in size
# HCMV antiviral = inhibitors of human cytomegalovirus; HFF cells, HCMV-luciferase reporter, 72 h; active compounds read low; activity change, negative = inhibition, % at 57.5 µM; actives 4.5% (n = 410,000); in the data active = activity change below about -60%; inconclusive = no clear call, values can overlap the other calls; inactive = above about -39%
#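 After 16 h attachment at 37C, HFF cells received test compound and HCMV-luciferase (1 PFU/cell); reporter luminescence read 72 h later, data normalized against buffer-only and known inhibitor Salinomycin.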
# FMDV antiviral = blocks foot and mouth disease virus | FMDV antiviral cell-based qHTS | actives 1.2% (n = 410,000) | Potency, µM (titrated, usually from 57.9 µM), inactives show at the top dose activity change, negative = inhibition, hits mostly inhibitors; calls by dose curve; tested in HEK293T cells; also: read-out not given here; potency is read from the fitted curve at half-maximal effect; nearly all actives have a fitted effect of over 45% in size
# * hit, by the source's call; i = inactive; u = inconclusive; x = no result given; [ ] = another dose, or the depositor's remark. Shown are actives, neighbours in structure and some others; about 6.5% of the full set was active somewhere. % is scaled to controls: 0 for no effect and ±100 for the full control effect.
SMILES,LASV entry inh,VACV Venus inh,Marburg entry inh,Vaccinia mCherry,HCMV antiviral,FMDV antiviral
CCc1nc(OCc2ccccc2)c2sc3nc4c(cc3c2n1)COC(C)(C)C4,22%[14.3 µM],-8%,16µM*,-16%,-25,18%
Cc1ccc(OCCOCCN2CCN(C)CC2)c(C(C)(C)C)c1,x,x,x,x,-25,-8%
CCCCCCCCCCCCCC(=O)Nc1ccc(/C=C/c2ccnc3ccccc23)cc1,x,-10%,x,-13%,x,x
CC(=O)c1c(C)n(Cc2ccccc2Cl)c2ccc(O)cc12,-6%,0%,3%[46.1 µM],-12%,-62*,u
COc1ccc(NC(=O)N2CCN(c3nc(-c4cccc(OC)c4)cs3)CC2)cc1,u,x,23µM*,x,-91*,20µM*
COC(=O)C(c1ccccc1)(c1cn(C)c2cc(Br)ccc12)C(Nc1ccccc1)c1ccccc1 (stereo not given),x,x,x,x,-7,x
CC1CCN(c2nc3c(S(=O)(=O)c4cccc(Cl)c4)nnn3c3ccsc23)CC1,12%[46.1 µM],-23%,x,-27%,-24,u
COc1ccc(CN(Cc2ccccc2)C(=O)CN2CCN(C)CC2)cc1COc1ccc(NC(C)=O)cc1,x,-19%,x,-3%,x,x
CCCc1nc2ccccc2c(=O)n1/N=C/c1ccccc1O,u,u,u,10µM*,u,-25%
COc1cc(C(C)=O)ccc1COc1ccc(C(=O)OCC(=O)NC2CCS(=O)(=O)C2)cc1OC (stereo not given),-12%,-25%,1%,i,-25,-19%
CNc1ccc(C=O)cc1Cl,x,-6%,x,-9%,x,x
CCOc1ccccc1CN(CCc1ccc2c(c1)OCO2)Cc1cc(OC)c(OC)cc1OC,u,-14%[7.34 µM],10µM*,-6%[7.34 µM],-9,-22%
COC(=O)C[C@H]1c2ccccc2[C@@H]2C(=C[C@@H](C)[C@H]3C(=O)N(O)C(=O)[C@H]32)N1C(=O)OC,x,x,8%[14.2 µM],x,x,x
CCOc1ccc(Nc2ccnc3cc(Cl)ccc23)cc1,x,x,x,x,-62*,-16%
Cc1ccc(F)c(NC(=O)Nc2ccc3snnc3c2)c1,-1%[46.1 µM],-3%,4%[46.1 µM],-4%,-106*,13%
Nc1ncnc2c1nc(Cl)n2[C@@H]1O[C@H](CO)[C@@H](O)[C@@H]1O,x,13µM*,x,u,x,x
COC(/C(=N/O)c1ccc(Cl)cc1)c1ccccc1 (stereo not given),u,u,u,u,-94*,-8%
Cc1ccc(CN2C(=O)c3ccccc3Sc3ccc(C(=O)NCc4ccco4)cc32)cc1,u,-7%,x,-15%,-66*,6%
COCCn1c(=S)[nH]c2cc(C(=O)N3CCN(Cc4ccccc4)CC3)ccc2c1=O,x,-12%,x,i,x,x
O=C(Cc1ccc(OCCc2ccccc2)cc1)NO,x,-8%,x,12%,x,x
CC(C)c1ccc(NC(=O)CCCN2C(=S)NC(C)(C)CC2C)cc1 (stereo not given),0%[46.1 µM],-15%,-3%[46.1 µM],i,-86*,12%
COC(=O)CCN1CCSCCS1(=O)=O,x,x,x,x,-11,x
O=[N+]([O-])c1ccc2c(c1)CO[C@]21O[C@H](CCO)C[C@H](O)[C@H]1O,x,x,x,x,-18,x
Cc1ccsc1C1C(C#N)=C(N)Oc2n[nH]c(C)c21 (stereo not given),-4%,-12%,u,-1%,-11,32µM*
Cc1ccsc1C(=O)N(Cc1cc2cc3c(cc2nc1N1CCOCC1)CCC3)CC1CCCO1 (stereo not given),x,11%,x,-4%,x,-1%
SMILES,LASV entry inh,VACV Venus inh,Marburg entry inh,Vaccinia mCherry,HCMV antiviral,FMDV antiviral
Cc1nc(N2CCCCCC2)c2ccccc2n1,x,x,x,x,u,-30%
Cc1ccc(NC(=O)C[n+]2cc(-c3ccc(C)cc3)n3c2CCC3)cc1,-4%,-15%,-3%[46.1 µM],-2%,-8,3%
CCn1c(Sc2ccc([N+](=O)[O-])cn2)nnc1-c1ccco1,u,u,u,13µM*,-86*,u
Cc1c(C(=O)NCc2cccnc2)oc2ccc(S(=O)(=O)N3CCCCCC3)cc12,-15%,x,-6%,x,-20,-29%
CC(=O)c1ccc(NC(=O)c2sc3nc4c(cc3c2N)N2CCC4CC2)cc1,u,-6%,29%[46.1 µM],-12%,-3,u
Cc1ccc(NC(=O)c2cnc3sc(N4CCOCC4)nn3c2=O)cc1N(C)C,x,u,7%[46.1 µM],u,-2,32µM*
CC(C)CC(=O)/C(=C\c1ccc(Cl)cc1Cl)n1cncn1,0.58µM*,13µM*,u,u,x,7.9µM*
COCCNC(=O)c1ccc(Cn2c(SCC(=O)NC(C)C)nc3ccccc3c2=O)cc1,14%[46.1 µM],-1%,x,-2%,-5,-5%
CC1CCc2c(sc(NC(=O)c3cccs3)c2C(=O)O)C1 (stereo not given),x,x,x,x,-79*,23%
Cc1cc(C)cc(NC(=O)Nc2ccc3c(c2)N(C)C(=O)CS3)c1,x,-22%,x,-29%,7,u
COc1ccc(CCNC(=O)c2cc3c(=O)n4ccccc4nc3n(CCN3CCOCC3)c2=N)cc1,u,-9%,2.8µM*,-3%,-21,-25%
Cc1nc2c(O)c3c(c(O)c2nc1C)C1C=CC3CC1,u,-25%,u,-4%,-17,7.1µM*
CCCCNC(=S)N1CCn2cccc2C1c1ccc(F)cc1 (stereo not given),13µM*,-3%,6.3µM*,-27%,94,-15%
O=Cc1cn(Cc2ccc([N+](=O)[O-])cc2)c2ccccc12,10µM*,-27%,u,-11%,38,u
Cc1ccc(Cn2c(=O)n(-c3ccccc3)c(=O)c3ccc(C(=O)NCc4ccco4)cc32)cc1,-15%[46.1 µM],u,4%[46.1 µM],u,-61*,48%
CCC(C)N1C(=O)/C(=C\c2cc3c4c(c2)CCCN4CCC3)C(=O)NC1=S (stereo not given),5%,8%,1%,4%,-34,32µM*
CC1=C(C#N)C(/C=N/OCc2ccc(F)cc2Cl)CC(=O)N1 (stereo not given),u,-9%,8%[14.2 µM],-17%,-80*,44%
O=C(CNC(=S)NC(=O)C1CCCCC1)c1ccccc1,12%,-11%,u,-15%,-79*,43%
Cn1ccnc1C(=O)c1cc(SCC(=O)NC2CC2)nc2ccccc12,-5%[46.1 µM],-9%,16%[46.1 µM],-3%,-6,-8%
Cc1ccc2[nH]cc(C(=O)CN3CCN(C)CC3)c2c1,13%,x,u,x,17,13%
CCOC(=O)CC1(O)CSc2nc(N)cc(=O)n21 (stereo not given),x,x,x,x,-77*,x
CCS(=O)(=O)N1CC(=O)N(c2cc(C)ccc2C)C(C)(C(=O)NC2CCCCC2)C1 (stereo not given),10%[46.1 µM],-8%,x,-9%,0,-4%
CN(C)CC/C=C1\c2ccccc2Sc2cc(F)c(Cl)cc21,u,u,14µM*,-9%,-65*,u

# From PubChem BioAssay
